In PubChem BioAssay (NCATS) one finds Potency data, which are given here for twelve molecules.

Results filed as inconclusive are left out. Entries that show only a call come without a potency. Calls of active or inactive are those of the source. Calls come from the whole dose curve.
Potency is the fitted concentration of half-maximal effect.

This assay in a line: Cytotoxicity counterscreen for inhibitors of SARS-CoV-2 cell entry (AID 1645845). Note: nearly all actives have a fitted effect of over 50% in size. To be noted: cell viability (SARS-CoV-2 entry assay cells); series mostly up to 57.1 µM. The method, boiled down: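 ATP-content luminescence (ATPLite 1step, 15 min RT) read after 48 h compound exposure of Expi293F cells stably expressing human ACE2; normalized to cells-only wells and media-only wells.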
Regarding `CC(=O)O[C@@]12CO[C@@H]1C[C@H](O)[C@@]1(C)C(=O)[C@H](O)C3=C(C)[C@@H](OC(=O)[C@H](O)[C@@H](NC(=O)OC(C)(C)C)c4ccccc4)C[C@@](O)([C@@H](OC(=O)c4ccccc4)[C@H]21)C3(C)C`, the Potency was 8.91 µM (active).
The value for `CNCCCN1c2ccccc2CCc2ccccc21` was “inactive”; that for `CNS(=O)(=O)CCc1ccc2[nH]cc(C3CCN(C)CC3)c2c1` was “inactive”; that for `C=C[C@H]1CN2CC[C@H]1C[C@@H]2[C@@H](O)c1ccnc2ccc(OC)cc12` was “inactive”.
The value for `CO[C@H]1C=CO[C@@]2(C)Oc3c(C)c(O)c4c(O)c(c(/C=N/N5CCN(C)CC5)c(O)c4c3C2=O)NC(=O)/C(C)=C\C=C[C@H](C)[C@H](O)[C@@H](C)[C@@H](O)[C@@H](C)[C@H](OC(C)=O)[C@@H]1C` was “inactive”; that for `CC[C@@]1(O)C(=O)OCc2c1cc1n(c2=O)Cc2cc3c(CN(C)C)c(O)ccc3nc2-1` was “inactive”; that for `CCOC(=O)C1=C(C)NC(C)=C(C(=O)OC)C1c1cccc(Cl)c1Cl` (configuration not stated) was “inactive”.
The result for `CC(C)C1CCC(C(=O)N[C@H](Cc2ccccc2)C(=O)O)CC1` (some centres not stated) reads “inactive”; that for `CC#C[C@]1(O)CC[C@H]2[C@@H]3CCC4=CC(=O)CCC4=C3[C@@H](c3ccc(N(C)C)cc3)C[C@@]21C`, “inactive”; that for `C[C@]12CC[C@@H]3c4ccc(O)cc4C[C@@H](CCCCCCCCCS(=O)CCCC(F)(F)C(F)(F)F)[C@H]3[C@@H]1CC[C@@H]2O` (some centres not stated), “inactive”.
Consider `CCc1ccc(CCOc2ccc(CC3SC(=O)NC3=O)cc2)nc1` (configuration not stated), for which the Potency entry was “inactive”.
The result for `CNC1(C)C2CCC(C2)C1(C)C` (configuration not stated) reads “inactive”.
